Source: the supplement of paper PMC12645437, “Orthogonal IMiD-Degron Pairs Induce Selective Protein Degradation in Cells” (ACS Chemical Biology, 2025)
Over roughly 8,300 sequences, “log2 fold change of degron read counts, EGFP-low vs EGFP+ sorted cells (limma voom), compound-induced degradation” has its median near -1.1; the highest 2% begin near 3.2. Only a selection was taken, and the highest values are over-represented in it overall.

T1: CRBN, Q96SW2
T1 chain: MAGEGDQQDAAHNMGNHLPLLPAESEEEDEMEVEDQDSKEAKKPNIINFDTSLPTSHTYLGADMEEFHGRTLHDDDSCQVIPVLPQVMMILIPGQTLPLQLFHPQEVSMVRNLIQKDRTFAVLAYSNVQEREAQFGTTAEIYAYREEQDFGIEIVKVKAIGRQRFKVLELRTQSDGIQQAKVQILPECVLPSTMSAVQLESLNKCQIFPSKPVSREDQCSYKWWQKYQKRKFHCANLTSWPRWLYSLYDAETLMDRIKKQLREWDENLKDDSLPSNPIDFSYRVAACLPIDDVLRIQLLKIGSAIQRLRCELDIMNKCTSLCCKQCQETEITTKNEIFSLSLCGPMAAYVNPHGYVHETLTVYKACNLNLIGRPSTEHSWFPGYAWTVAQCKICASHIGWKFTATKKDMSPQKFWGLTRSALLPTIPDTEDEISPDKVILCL

B1: 46F_47H_49N_50Q_52G_53A_54R_55F_67L_, Q9UKT9 (peptide)
chain: FHCNQCGARFTQKGNLLRHIKL
B2: 46F_47V_49N_50Q_52G_53H_54T_55F_67L_, Q9UKT9 (peptide)
chain: FVCNQCGHTFTQKGNLLRHIKL
B3: 46L_47E_49P_50I_52G_53F_54D_55C_67L_, Q9UKT9 (peptide)
chain: LECPICGFDCTQKGNLLRHIKL
B4: 46L_47Y_49N_50Q_52G_53F_54Y_55C_67L_, Q9UKT9 (peptide)
chain: LYCNQCGFYCTQKGNLLRHIKL
B5: 46F_47G_49P_50I_52G_53A_54V_55F_67L_, Q9UKT9 (peptide)
chain: FGCPICGAVFTQKGNLLRHIKL
B6: 46F_47V_49P_50I_52G_53A_54V_55F_67L_, Q9UKT9 (peptide)
chain: FVCPICGAVFTQKGNLLRHIKL
B7: 46F_47A_49P_50I_52G_53A_54V_55F_67L_, Q9UKT9 (peptide)
chain: FACPICGAVFTQKGNLLRHIKL
B8: 46F_47R_49P_50I_52G_53A_54V_55F_67L_, Q9UKT9 (peptide)
chain: FRCPICGAVFTQKGNLLRHIKL
B9: 46F_47S_49P_50I_52G_53A_54V_55F_67L_, Q9UKT9 (peptide)
chain: FSCPICGAVFTQKGNLLRHIKL
B10: 46F_47E_49P_50I_52G_53A_54V_55F_67L_, Q9UKT9 (peptide)
chain: FECPICGAVFTQKGNLLRHIKL
B11: 46F_47Q_49P_50I_52G_53A_54V_55F_67L_, Q9UKT9 (peptide)
chain: FQCPICGAVFTQKGNLLRHIKL
B12: 46F_47T_49P_50I_52G_53A_54V_55F_67L_, Q9UKT9 (peptide)
chain: FTCPICGAVFTQKGNLLRHIKL
B13: 46F_47I_49P_50I_52G_53A_54V_55F_67L_, Q9UKT9 (peptide)
chain: FICPICGAVFTQKGNLLRHIKL
B14: 46F_47R_49E_50I_52G_53R_54H_55F_67L_, Q9UKT9 (peptide)
chain: FRCEICGRHFTQKGNLLRHIKL

Target: T1, CRBN, Q96SW2
Test: log2 fold change of degron read counts, EGFP-low vs EGFP+ sorted cells (limma voom), compound-induced degradation; higher = more compound-induced degradation of the degron-EGFP fusion; degrons are variants of IKZF1/3 zinc finger 2; compound dose not given here
Conditions: Jurkat, 18 h
[1] = compound: compound 19 (5-tert-butyl-thalidomide)
[2] = compound: compound 22 (5-morpholino-thalidomide)
[3] = compound: compound 33 (diphenyl IMiD analogue)
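Also: pooled lentiviral library of zinc finger degron-EGFP fusions in mCherry-positive Jurkat cells, FACS-sorted after compound exposure, with degron abundance counted by next-generation sequencing.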

Sequence	log2 fold change of degron read counts [1]	log2 fold change of degron read counts [2]	log2 fold change of degron read counts [3]	log2 fold change of degron read counts (compound: thalidomide)
B1	-1.49	-1.78	-1.81	-2.18
B2	-3.49	-3.28	-3.04	-3.41
B3	-2.52	-2.45	-1.18	-0.86
B4	-0.857	-0.989	-0.803	-0.772
B5	3.56	2.54	2.82	1.23
B6	-0.253	1.32	2.04	2.17
B7	2.91	1.96	1.75	1.06
B8	-1.19	-0.551	1.51	1.37
B9	2.16	1.75	2.72	1.48
B10	0.283	-0.0372	2.77	3.33
B11	0.109	3.16	2.7	3.67
B12	0.104	2.31	2.43	2.95
B13	-0.717	0.836	1.86	1.85
B14	-2.34	-2.75	-1.24	-1.05
